The ΔTm is the shift of the melting midpoint relative to a reference.

Molecules are shown by their SMILES.

Common to all, as to settings: Compound concentration 20.0 uM
Experiment [1] has as its target Tyrosine-protein kinase ABL1 (Homo sapiens) (UniProt P00519).
Experiment [2] concerns the target Bromodomain-containing protein 4 (Homo sapiens) (UniProt O60885).
Experiment [3] deals with Cyclin-dependent kinase 2 (Homo sapiens) (UniProt P24941).
The target of experiment [4] is Casein kinase I isoform delta (Homo sapiens) (UniProt P48730).
Casein kinase I isoform delta (Homo sapiens), sequence (P48730 whole entry, looked up, canonical isoform): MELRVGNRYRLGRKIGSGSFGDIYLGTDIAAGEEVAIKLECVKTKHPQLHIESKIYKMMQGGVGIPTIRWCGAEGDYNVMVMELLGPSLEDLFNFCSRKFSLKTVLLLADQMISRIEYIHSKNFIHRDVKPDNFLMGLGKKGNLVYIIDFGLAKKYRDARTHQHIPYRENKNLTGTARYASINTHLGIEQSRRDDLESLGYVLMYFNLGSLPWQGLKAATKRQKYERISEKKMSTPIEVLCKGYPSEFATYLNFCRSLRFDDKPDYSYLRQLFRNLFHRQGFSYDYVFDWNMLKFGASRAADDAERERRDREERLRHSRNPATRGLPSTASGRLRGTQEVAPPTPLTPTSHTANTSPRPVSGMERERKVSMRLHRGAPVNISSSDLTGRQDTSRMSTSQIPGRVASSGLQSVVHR
Experiment [5] addresses Glycogen synthase kinase-3 beta (Homo sapiens) (UniProt P49841).
Experiment [6] has as its target Mitogen-activated protein kinase 1 (Homo sapiens) (UniProt P28482).
For experiment [7], the target named is T1, Aurora kinase A (Homo sapiens) (UniProt O14965).
T1 sequence (whole entry): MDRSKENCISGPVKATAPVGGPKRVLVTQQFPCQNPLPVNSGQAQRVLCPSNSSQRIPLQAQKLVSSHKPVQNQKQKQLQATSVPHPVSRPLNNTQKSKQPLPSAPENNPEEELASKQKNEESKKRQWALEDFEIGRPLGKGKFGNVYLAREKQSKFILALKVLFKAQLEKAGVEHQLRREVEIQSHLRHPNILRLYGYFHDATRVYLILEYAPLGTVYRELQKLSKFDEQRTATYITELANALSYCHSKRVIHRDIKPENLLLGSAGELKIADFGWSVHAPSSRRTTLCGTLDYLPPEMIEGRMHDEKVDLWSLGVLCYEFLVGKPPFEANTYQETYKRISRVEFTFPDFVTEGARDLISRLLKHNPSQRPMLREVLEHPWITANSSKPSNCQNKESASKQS

The target in experiment [8] is T2, Transcription intermediary factor 1-alpha (Homo sapiens) (UniProt O15164).
T2 sequence (whole entry): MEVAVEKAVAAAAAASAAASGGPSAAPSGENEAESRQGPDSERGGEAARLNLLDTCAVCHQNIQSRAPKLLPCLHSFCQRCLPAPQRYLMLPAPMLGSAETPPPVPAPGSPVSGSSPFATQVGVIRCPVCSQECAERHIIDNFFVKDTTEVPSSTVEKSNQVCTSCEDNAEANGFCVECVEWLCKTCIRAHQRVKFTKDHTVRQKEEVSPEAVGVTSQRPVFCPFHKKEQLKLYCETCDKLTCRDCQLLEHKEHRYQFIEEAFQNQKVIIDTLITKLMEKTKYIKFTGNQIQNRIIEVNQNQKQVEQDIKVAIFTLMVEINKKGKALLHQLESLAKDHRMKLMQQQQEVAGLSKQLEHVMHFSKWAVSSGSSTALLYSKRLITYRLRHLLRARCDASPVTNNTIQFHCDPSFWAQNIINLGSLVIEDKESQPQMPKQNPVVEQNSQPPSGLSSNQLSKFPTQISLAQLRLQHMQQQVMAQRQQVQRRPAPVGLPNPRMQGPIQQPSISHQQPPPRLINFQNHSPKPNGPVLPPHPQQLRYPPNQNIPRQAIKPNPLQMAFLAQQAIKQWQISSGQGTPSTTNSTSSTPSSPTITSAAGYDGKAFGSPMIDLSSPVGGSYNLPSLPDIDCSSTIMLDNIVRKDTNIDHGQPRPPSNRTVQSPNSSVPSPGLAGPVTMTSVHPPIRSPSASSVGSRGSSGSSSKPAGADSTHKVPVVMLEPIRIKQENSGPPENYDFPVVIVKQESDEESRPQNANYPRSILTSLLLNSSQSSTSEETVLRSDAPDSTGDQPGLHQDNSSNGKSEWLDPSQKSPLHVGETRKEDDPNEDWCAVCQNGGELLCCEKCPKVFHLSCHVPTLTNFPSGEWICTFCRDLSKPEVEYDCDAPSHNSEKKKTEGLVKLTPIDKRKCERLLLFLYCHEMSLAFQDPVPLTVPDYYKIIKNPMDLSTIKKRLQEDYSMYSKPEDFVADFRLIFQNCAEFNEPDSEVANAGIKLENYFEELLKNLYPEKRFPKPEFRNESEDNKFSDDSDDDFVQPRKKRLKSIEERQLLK

Mitogen-activated protein kinase 1 (Homo sapiens), sequence (P28482 whole entry): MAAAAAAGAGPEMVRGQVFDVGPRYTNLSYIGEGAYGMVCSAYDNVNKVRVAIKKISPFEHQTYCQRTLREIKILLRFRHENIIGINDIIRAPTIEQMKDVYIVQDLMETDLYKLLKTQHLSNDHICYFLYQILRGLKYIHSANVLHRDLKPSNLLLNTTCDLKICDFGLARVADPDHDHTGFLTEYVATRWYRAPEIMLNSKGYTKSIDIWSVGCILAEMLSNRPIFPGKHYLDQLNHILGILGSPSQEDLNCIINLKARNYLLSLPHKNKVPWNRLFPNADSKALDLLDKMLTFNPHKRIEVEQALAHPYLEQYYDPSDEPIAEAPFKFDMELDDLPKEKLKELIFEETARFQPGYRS
Tyrosine-protein kinase ABL1 (Homo sapiens), sequence (P00519 whole entry): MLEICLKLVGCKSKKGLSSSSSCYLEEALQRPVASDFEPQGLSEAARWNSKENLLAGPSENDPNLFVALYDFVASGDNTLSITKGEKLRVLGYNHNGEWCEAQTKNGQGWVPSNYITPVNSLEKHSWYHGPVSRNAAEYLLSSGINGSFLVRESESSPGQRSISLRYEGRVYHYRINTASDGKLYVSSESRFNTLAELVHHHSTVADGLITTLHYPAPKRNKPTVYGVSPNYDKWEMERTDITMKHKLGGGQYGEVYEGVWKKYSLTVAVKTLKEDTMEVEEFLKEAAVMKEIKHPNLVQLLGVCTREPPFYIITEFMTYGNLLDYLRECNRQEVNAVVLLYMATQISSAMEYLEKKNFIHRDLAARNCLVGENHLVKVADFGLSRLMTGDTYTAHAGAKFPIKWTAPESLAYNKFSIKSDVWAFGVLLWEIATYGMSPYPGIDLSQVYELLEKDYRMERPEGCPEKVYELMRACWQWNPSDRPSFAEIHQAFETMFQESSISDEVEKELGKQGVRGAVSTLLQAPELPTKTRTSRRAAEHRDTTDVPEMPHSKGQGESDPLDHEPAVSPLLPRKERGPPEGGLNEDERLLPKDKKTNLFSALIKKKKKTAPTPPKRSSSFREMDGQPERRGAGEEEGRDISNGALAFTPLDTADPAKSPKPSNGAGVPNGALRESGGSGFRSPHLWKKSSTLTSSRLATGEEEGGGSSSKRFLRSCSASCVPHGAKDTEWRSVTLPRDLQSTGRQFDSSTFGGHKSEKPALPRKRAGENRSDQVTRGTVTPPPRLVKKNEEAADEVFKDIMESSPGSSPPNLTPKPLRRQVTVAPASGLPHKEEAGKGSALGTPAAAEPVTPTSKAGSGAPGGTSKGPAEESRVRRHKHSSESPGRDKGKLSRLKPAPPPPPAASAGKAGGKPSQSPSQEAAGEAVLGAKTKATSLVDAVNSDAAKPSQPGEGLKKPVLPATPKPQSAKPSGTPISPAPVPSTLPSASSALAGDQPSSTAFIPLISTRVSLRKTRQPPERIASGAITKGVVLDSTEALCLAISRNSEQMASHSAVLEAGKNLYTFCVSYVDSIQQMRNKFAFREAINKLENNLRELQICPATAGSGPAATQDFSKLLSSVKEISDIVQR
Glycogen synthase kinase-3 beta (Homo sapiens), sequence (P49841 whole entry, looked up): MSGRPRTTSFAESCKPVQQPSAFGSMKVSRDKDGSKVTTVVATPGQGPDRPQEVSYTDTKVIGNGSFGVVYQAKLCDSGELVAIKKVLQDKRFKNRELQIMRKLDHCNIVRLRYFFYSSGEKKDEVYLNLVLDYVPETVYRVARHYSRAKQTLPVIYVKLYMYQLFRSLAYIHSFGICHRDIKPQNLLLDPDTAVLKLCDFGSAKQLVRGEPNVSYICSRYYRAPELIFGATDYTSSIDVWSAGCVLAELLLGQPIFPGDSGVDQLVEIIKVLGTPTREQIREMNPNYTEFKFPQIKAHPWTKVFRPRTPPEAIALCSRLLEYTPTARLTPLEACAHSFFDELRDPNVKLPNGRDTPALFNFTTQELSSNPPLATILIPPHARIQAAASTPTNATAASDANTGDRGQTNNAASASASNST

Turning to `COc1nc(N)nc(Nc2cc(S(N)(=O)=O)ccc2N[C@@H](c2cccc3c2OC(F)(F)O3)c2ncccc2Cl)n1`, the ΔTm in experiment [1] was 1.16 °C; in experiment [2], -2.02 °C; in experiment [3] it was -0.4 °C; in experiment [4], 0.06 °C; in experiment [5], -3.33 °C; in experiment [6], -12.4 °C. In addition, the ΔTm was -1.68 °C in experiment [7] and 0.11 °C in experiment [8].
Turning to `Cc1cc(-c2ccc3nc(C4CCOCC4)n(CCOC(F)(F)F)c3c2)cn(C)c1=O`, the ΔTm was 0.26 °C in experiment [1]; 10.3 °C in experiment [2]; 0.15 °C in experiment [3]; 0.13 °C in experiment [4]; -0.07 °C in experiment [5]; -0.47 °C in experiment [6]. In addition, the ΔTm in experiment [7] is -0.36 °C; in experiment [8], -0.3 °C.
Take `COc1ncc(C)cc1CC[C@@](O)(CC(=O)O)C(=O)O`: the ΔTm is 0.5 °C in experiment [1]; -1.94 °C in experiment [2]; 0.22 °C in experiment [3]; -0.36 °C in experiment [4]; 0.4 °C in experiment [5]; 0.35 °C in experiment [6]. For the same compound, the ΔTm in experiment [7] is -1.39 °C; in experiment [8] it was -0.23 °C.
Consider `COc1ccccc1[C@H]1[C@H](C(=O)O)[C@H](c2ccccc2OC)[C@H]1C(=O)Oc1cccc2ccccc12`, for which the ΔTm is 0.47 °C in experiment [1]; -2.56 °C in experiment [2]; -0.65 °C in experiment [3]; -3.09 °C in experiment [4]; 0 °C in experiment [5]; -0.07 °C in experiment [6]. In addition, the ΔTm in experiment [7] is -2.4 °C; in experiment [8], -2.09 °C.
In the case of `CC(=O)OCCN1C(=O)c2c(C)nc3ccc(S(=O)(=O)N4CCOCC4)cc3c2C1=O`, the ΔTm in experiment [1] is -0.43 °C; in experiment [2], -1.49 °C; in experiment [3], -0.16 °C; in experiment [4] it was 0.13 °C; in experiment [5] it was -0.73 °C; in experiment [6], -0.31 °C. In addition, the figures for the ΔTm in experiment [7] and in experiment [8] were -1.13 °C and -1.22 °C, respectively.
With `C[C@@H](Nc1nc2c(cnn2C2CCCC2)c(=O)[nH]1)C(=O)N1CC[C@H](F)C1`, the ΔTm in experiment [1] is 0.58 °C; in experiment [2], -2.88 °C; in experiment [3], 0.63 °C; in experiment [4] it was -0.33 °C; in experiment [5], 1.37 °C; in experiment [6], 0.07 °C. Moreover, the ΔTm in experiment [7] was -2 °C; in experiment [8] it was 0.97 °C.
In the case of `C[C@@H]1CCC[C@H](C)N1NC(=O)c1ccc(Cl)c(S(N)(=O)=O)c1`, the ΔTm was 0.07 °C in experiment [1]; -0.69 °C in experiment [2]; 0.04 °C in experiment [3]; -0.23 °C in experiment [4]; -0.93 °C in experiment [5]; 0.04 °C in experiment [6]. Besides, the thermal shift (ΔTm) in experiment [7] was -1.59 °C; in experiment [8], 0.4 °C.
For the compound `Cc1ccc2[nH]c(-n3nc(C)c(Cc4ccccc4)c3O)nc2c1`, the ΔTm in experiment [1] is 0.97 °C; in experiment [2], -3.32 °C; in experiment [3], 0.2 °C; in experiment [4], 0.73 °C; in experiment [5], 0.42 °C; in experiment [6], 0.56 °C. Moreover, the ΔTm was -1.88 °C in experiment [7] and -0.69 °C in experiment [8].
On to `CCOCC1(COCC)CCC(c2n[nH]cc2CN(C)CCNC)CC1`, for which the shift in melting temperature (ΔTm) was 0.58 °C in experiment [1]; -1.39 °C in experiment [2]; -0.06 °C in experiment [3]; 0.56 °C in experiment [4]; -1.08 °C in experiment [5]; 0.33 °C in experiment [6]. The values for the ΔTm in experiment [7] and in experiment [8] were -0.08 °C and -1.29 °C, respectively.
With `O=C(C[C@@H](C(F)F)n1ccc(F)n1)N1CCC(O)(Cn2cnc3c(cnn3-c3ccc(F)cc3)c2=O)CC1`, the ΔTm in experiment [1] is 0.8 °C; in experiment [2], -3.01 °C; in experiment [3], 0.2 °C; in experiment [4] it was 0.03 °C; in experiment [5], -0.6 °C; in experiment [6] it was 0.27 °C. The ΔTm in experiment [7] is -2.33 °C; in experiment [8], 1.94 °C.
As to `CCC[C@@H]1CNCc2c1[nH]c(=O)c(C#N)c2N1CCC2(CC1)CC2`, the ΔTm in experiment [1] is 0.32 °C; in experiment [2], -1.86 °C; in experiment [3] it was 0.24 °C; in experiment [4], 0.29 °C; in experiment [5], 0.07 °C; in experiment [6] it was -0.21 °C. Moreover, the results for the ΔTm in experiment [7] and in experiment [8] were -0.58 °C and -0.85 °C, respectively.
For the compound `CS(=O)(=O)c1ccc(Oc2cc(F)cc(C#N)c2)c2c1[C@H](O)C(F)(F)C2`, the ΔTm in experiment [1] was 0.43 °C; in experiment [2] it was -2.67 °C; in experiment [3], 0.56 °C; in experiment [4], -0.1 °C; in experiment [5] it was 0.06 °C; in experiment [6], 0.15 °C. Besides, the ΔTm in experiment [7] is -1.44 °C; in experiment [8] it was 0.31 °C.
Consider `N=C(N)SCc1ccc(CN2C(=O)C(=O)c3cc(C(F)(F)F)ccc32)cc1`, for which the ΔTm is -0.91 °C in experiment [1]; -2.92 °C in experiment [2]; 0.03 °C in experiment [3]; 0.19 °C in experiment [4]; -0.71 °C in experiment [5]; 0.42 °C in experiment [6]. For the same compound, the ΔTm in experiment [7] was -1.8 °C; in experiment [8] it was 0 °C.
For the compound `Cc1nccn1CC1CCc2c(c3ccccc3n2C)C1=O` (stereo not given), the ΔTm in experiment [1] is 0.4 °C; in experiment [2] it was -1.31 °C; in experiment [3] it was -0.09 °C; in experiment [4], -0.21 °C; in experiment [5], -0.4 °C; in experiment [6] it was 0.1 °C. For the same compound, the ΔTm is -1.95 °C in experiment [7] and 0.35 °C in experiment [8].
Turning to `COCCOCCn1nc2c(c1C)-c1c(Cl)ccc3c1c(C)c(C(=O)O)n3CCCOc1cc(cc3c(F)c(Cl)ccc13)CCc1cc(nn1C)CSC2`, the ΔTm is -1.69 °C in experiment [1]; -3.74 °C in experiment [2]; -3.85 °C in experiment [3]; -0.76 °C in experiment [4]; 0 °C in experiment [5]; -1.31 °C in experiment [6]. Further, the ΔTm in experiment [7] is 0.82 °C; in experiment [8] it was -3.03 °C.
As to `CCC(CC)(NC(=O)C(C)C)C(=O)N[C@@H](CCCNC(=N)N)C(=O)NC1(C(=O)NC(c2ccc(F)cc2)c2ccc(F)cc2)CCCC1`, the ΔTm was 0.63 °C in experiment [1]; -1.92 °C in experiment [2]; -0.27 °C in experiment [3]; 0.35 °C in experiment [4]; -0.5 °C in experiment [5]; -0.02 °C in experiment [6]. Moreover, the shift in melting temperature (ΔTm) is -0.05 °C in experiment [7] and -1.17 °C in experiment [8].
On to `O=C(Nc1c[nH]nc1C(=O)NC1CCNCC1)c1cc(F)cc(F)c1`, for which the ΔTm was 0.13 °C in experiment [1]; -1.86 °C in experiment [2]; 1.26 °C in experiment [3]; 1.02 °C in experiment [4]; 13.9 °C in experiment [5]; -0.13 °C in experiment [6]. For the same compound, the ΔTm in experiment [7] is -0.72 °C; in experiment [8] it was -0.9 °C.
On to `OC[C@H]1O[C@@H](c2ccc(Cl)c(Cc3ccc(OCCOC4CC4)cc3)c2)[C@H](O)[C@@H](O)[C@@H]1O`, for which the ΔTm in experiment [1] was 0.7 °C; in experiment [2], -2.67 °C; in experiment [3] it was 0.19 °C; in experiment [4] it was -1.19 °C; in experiment [5], -0.38 °C; in experiment [6], 0.15 °C. The ΔTm in experiment [7] is -2.84 °C; in experiment [8], 0.19 °C.
As for `Cc1cc(-n2cccc2)c(S(C)(=O)=O)cc1C(=O)N=C(N)N`, the ΔTm is 0.53 °C in experiment [1]; -2.59 °C in experiment [2]; -0.16 °C in experiment [3]; -0.26 °C in experiment [4]; -0.28 °C in experiment [5]; 0.62 °C in experiment [6]. Further, the ΔTm is -2.33 °C in experiment [7] and -0.16 °C in experiment [8].
In the case of `O=C(NCCCn1ccnc1)c1cc2nc(-c3ccccc3)cc(-c3ccccc3)n2n1`, the ΔTm in experiment [1] is 0.26 °C; in experiment [2], -2.23 °C; in experiment [3], -0.13 °C; in experiment [4] it was 0.15 °C; in experiment [5], -0.59 °C; in experiment [6] it was -2.4 °C. Moreover, the results for the ΔTm in experiment [7] and in experiment [8] were -0.86 °C and -0.04 °C, respectively.

The values above are taken from ChEMBL document CHEMBL5724796, “Tm Shift (DSF) assay results for EUbOPEN Chemogenomics Library” (2024).
